Reference: PubChem BioAssay
Unmarked numbers belong to inactive results. Unless noted, how the calls were made is not given here.

Assay: cell viability in Huh7 cells, primary screen, cytotoxicity control for HCV replication inhibitor project, CellTiter-Glo luminescence, basal, 48 h (AID 1143);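 further: Huh7 hepatoma cells carrying a hepatitis C replication reporter with no stimulus; test concentration not given here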
Details: Huh7 HCV replicon, higher = more signal, called active from +8 up or from −8 down

Question: Which z-score does the source give for `COC(=O)C(CC#Cc1ccc2c(c1)[C@]1(C(=O)N2)[C@H](c2ccc(O)cc2)N2[C@H](c3ccccc3)[C@H](c3ccccc3)OC(=O)[C@H]2[C@@H]1C(=O)N1CCc2cc(OC)c(OC)cc2C1)C(=O)OC` here?
Answer: -0.26

Question: For `COc1ccccc1CN1C(=O)c2ccccc2[C@](Cc2ccccc2I)(C(=O)NCCCN(C)C)[C@@H]1c1ccc(CO)cc1`, which z-score is on record?
Answer: -5.84

Question: Which z-score does the source give for `CN1C(=O)C2C(C1=O)C1C=C(c3ccc(CO)cc3)C2C(c2cccs2)N1C` (centres undefined) here?
Answer: -1.04

Question: Which z-score does the source give for `NCCCC[C@@H]1NC(=O)[C@H]2C[C@@H](C(=O)NCc3ccc(F)cc3)[C@@H](c3cccc(OCCO)c3)N2C1=O` here?
Answer: -0.262

Question: For `CC(C)(C)OC(=O)CC[C@]1(C(=O)N2CCOCC2)N=C(c2ccc(OCCCO)cc2)O[C@H]1c1ccccc1CN=[N+]=[N-]`, which z-score is on record?
Answer: -0.569

Question: For `CC(C)[C@@H](C(=O)O)n1cc(-c2ccccc2)nn1`, which z-score is on record?
Answer: 0.0466

Question: For `NCCCC[C@@H]1NC(=O)[C@H]2C[C@@H](C(=O)NCc3ccc(F)cc3)[C@@H](c3ccc(O)cc3)N2C1=O`, which z-score is on record?
Answer: 0.12

Question: For `O=C1OCCC=C[C@H]2OC34C=CCN(c5ccc(Cl)cc5)C(=O)[C@H]3N(CCO)C(=O)[C@@H]4C12` (some centres undefined), which z-score is on record?
Answer: 0.373

Question: For `O=C1O[C@@H](c2ccccc2)[C@@H](c2ccccc2)N2[C@@H](c3ccc(O)cc3)[C@]3(C(=O)Nc4ccc(C#CC5=CCCCC5)cc43)[C@@H](C(=O)N3CCCCCCC3)[C@H]12`, which z-score is on record?
Answer: -4.91

Assay: P. aeruginosa biofilm formation inhibitors, primary screen, PAO1 strain, BacTiter-Glo luminescence, LB-PBS (AID 1144)
Details: 12 h, higher = more signal

Question: With `CC(C)C(=C=CC[C@@H](O)c1ccc(OCCO)cc1)CCO` as the molecule, how does the z-score read?
Answer: -0.635

Question: With `CC#CCO[Si](C#CCCCCCC)(C(C)C)C(C)C` as the molecule, how does the z-score read?
Answer: -1.06

Question: Which z-score does the source give for `CN(C)CCCC[C@@H]1NC(=O)[C@H]2C[C@@H](C(=O)NCc3ccc(F)cc3)[C@@H](c3ccc(O)cc3)N2C1=O` here?
Answer: 0.792

Question: Which z-score does the source give for `CC(C)N1CC=CC23O[C@@H]4C=CCCOC(=O)C4[C@H]2C(=O)N(CCCCCO)[C@@H]3C1=O` (some centres undefined) here?
Answer: -1.18

Question: With `COCCOC(=O)N1C(=O)[C@@]2(c3ccccc31)[C@H](C(=O)N1CCCCCCC1)[C@H]1C(=O)O[C@H](c3ccccc3)[C@H](c3ccccc3)N1[C@@H]2c1ccc(O)cc1` as the molecule, how does the z-score read?
Answer: -1.14

Question: With `C#CCN([C@H](/C=C/C1CC1)[C@@H](O)Cc1ccccc1)[C@@H](Cc1ccccc1)C(=O)OC` as the molecule, how does the z-score read?
Answer: -0.669

Question: With `COC(=O)[C@@]1(Cc2ccc(F)cc2)[C@H]2c3cc(C(=O)N(C)C)n(CCn4cc([N+](=O)[O-])nc4C)c3C[C@H]2CN1C(=O)c1ccccc1` as the molecule, how does the z-score read?
Answer: -0.0864

Question: Which z-score does the source give for `CCOC(=O)C[C@H]1[C@H](OC(=O)Cc2ccc3c(c2)OCO3)[C@@H](NC(=O)c2ccccc2)c2cc(OCCCO)ccc2N1C(=O)Cc1ccc(OC)cc1` here?
Answer: -1.04

Question: With `C[N+](C)(C)CCCC[C@@H]1NC(=O)[C@H]2C[C@@H](C(=O)NCCCCCNC(=O)CS)[C@@H](c3ccc(O)cc3)N2C1=O` as the molecule, how does the z-score read?
Answer: -1.39

Question: Which z-score does the source give for `CN1C(=O)[C@]2(CCS(=O)(=O)c3ccccc3)N=C(c3ccc(OCCCO)cc3)O[C@@H]2c2ccccc21` here?
Answer: 1.24

Question: With `O=C1O[C@@H](c2ccccc2)[C@@H](c2ccccc2)N2[C@@H](c3ccc(OCCO)cc3)[C@]3(C(=O)Nc4ccc(C#CCCO)cc43)[C@@H](C(=O)Nc3nc4ccccc4s3)[C@H]12` as the molecule, how does the z-score read?
Answer: -0.397

Question: Which z-score does the source give for `COCCn1c(C(=O)N2CCCC2)cc2c1C[C@H]1CN(C(=O)c3ccccc3)[C@@](Cc3ccccc3)(C(=O)OC)[C@@H]21` here?
Answer: -0.784

Question: For `CC(C)(C)N1CC=CC23O[C@@H]4/C=C\CCCOC(=O)C4[C@H]2C(=O)N(CCCCCCO)[C@@H]3C1=O` (some centres undefined), which z-score is on record?
Answer: -1.95

Question: For `CCCC[C@@H](O)C1=C(COC)Cn2c(=O)n(-c3ccccc3)c(=O)n2[C@H]1CO`, which z-score is on record?
Answer: -0.313

Question: For `COC(=O)[C@@H]1N=C(c2ccc(OCCCO)cc2)O[C@@H]1c1ccccc1CN=[N+]=[N-]`, which z-score is on record?
Answer: -0.245

Question: Which z-score does the source give for `CN1C=C(C(=O)OCCS(C)(=O)=O)C(C(=O)OCCS(C)(=O)=O)=CC(CCCO)=CC1c1ccc(CN2CCCC2)cc1` (centres undefined) here?
Answer: 0.356

Question: With `COCCOC(=O)N1C(=O)[C@@]2(c3ccccc31)[C@H](C(N)=O)[C@H]1C(=O)O[C@H](c3ccccc3)[C@H](c3ccccc3)N1[C@@H]2c1ccc(OCCO)cc1` as the molecule, how does the z-score read?
Answer: -0.762

Question: For `CC(C)CNC(=O)[C@@H]1c2ccccc2C(=O)N(C(C)C)[C@H]1c1ccc(CO)cc1`, which z-score is on record?
Answer: -0.753

Question: For `CC(C)c1ccc(NN2C(C(O)C(C)C)C=CC3C(=O)N(c4ccccc4)C(=O)C32)cc1` (centres undefined), which z-score is on record?
Answer: -0.202

Question: For `COCCOC(=O)N1C(=O)[C@@]2(c3cc(C#CCC(C(=O)OC)C(=O)OC)ccc31)[C@H](C(=O)N1CCCCCCC1)[C@H]1C(=O)O[C@H](c3ccccc3)[C@H](c3ccccc3)N1[C@@H]2c1ccccc1OCCO`, which z-score is on record?
Answer: -0.728

Question: With `O=C(NCCO)C1=C[C@H](Oc2ccccc2I)[C@@H](O)[C@H](NCc2ccc(F)cc2)C1` as the molecule, how does the z-score read?
Answer: 0.148

Question: For `COC(=O)Cn1c(C(=O)N(C)C)cc2c1C[C@H]1CN(C(=O)c3ccccc3)[C@@](Cc3ccc(OC)cc3)(C(=O)OC)[C@@H]21`, which z-score is on record?
Answer: 0.655

Question: For `[N-]=[N+]=NCc1ccccc1C[C@]1(C(=O)NCc2ccccc2)N=C(c2ccc(OCCCO)cc2)O[C@H]1c1ccccc1CN=[N+]=[N-]`, which z-score is on record?
Answer: -0.333

Question: With `CC(=O)NCCCC[C@@H]1NC(=O)[C@H]2C[C@@H](C(=O)NCCCCCC[N+](C)(C)C)[C@@H](c3ccc(O)cc3)N2C1=O` as the molecule, how does the z-score read?
Answer: -1.42

Question: For `[N-]=[N+]=NCc1ccccc1C[C@]1(C(=O)N2CCCCC2)N=C(c2ccc(OCCCO)cc2)O[C@H]1c1ccccc1`, which z-score is on record?
Answer: -0.307

Question: With `COc1ccc(CCNC(=O)[C@@]2(Sc3ccc(C)cc3)CC(=O)N(C(C)C)[C@@H]2c2ccc(CO)cc2)cc1` as the molecule, how does the z-score read?
Answer: 0.305

Question: For `COC(=O)C(CC#Cc1ccc2c(c1)[C@]1(C(=O)N2)[C@H](c2ccc(O)cc2)N2[C@H](c3ccccc3)[C@H](c3ccccc3)OC(=O)[C@H]2[C@@H]1C(=O)N1CCc2cc(OC)c(OC)cc2C1)C(=O)OC`, which z-score is on record?
Answer: 0.786

Question: Which z-score does the source give for `COc1ccccc1CN1C(=O)c2ccccc2[C@](Cc2ccccc2I)(C(=O)NCCCN(C)C)[C@@H]1c1ccc(CO)cc1` here?
Answer: 0.777

Question: With `CN1C(=O)C2C(C1=O)C1C=C(c3ccc(CO)cc3)C2C(c2cccs2)N1C` (centres undefined) as the molecule, how does the z-score read?
Answer: 2.04

Question: For `NCCCC[C@@H]1NC(=O)[C@H]2C[C@@H](C(=O)NCc3ccc(F)cc3)[C@@H](c3cccc(OCCO)c3)N2C1=O`, which z-score is on record?
Answer: -0.862

Question: Which z-score does the source give for `CC(C)(C)OC(=O)CC[C@]1(C(=O)N2CCOCC2)N=C(c2ccc(OCCCO)cc2)O[C@H]1c1ccccc1CN=[N+]=[N-]` here?
Answer: -0.405

Question: With `CC(C)[C@@H](C(=O)O)n1cc(-c2ccccc2)nn1` as the molecule, how does the z-score read?
Answer: 0.69

Question: With `NCCCC[C@@H]1NC(=O)[C@H]2C[C@@H](C(=O)NCc3ccc(F)cc3)[C@@H](c3ccc(O)cc3)N2C1=O` as the molecule, how does the z-score read?
Answer: -0.0714

Question: With `O=C1OCCC=C[C@H]2OC34C=CCN(c5ccc(Cl)cc5)C(=O)[C@H]3N(CCO)C(=O)[C@@H]4C12` (some centres undefined) as the molecule, how does the z-score read?
Answer: 0.108

Question: With `O=C1O[C@@H](c2ccccc2)[C@@H](c2ccccc2)N2[C@@H](c3ccc(O)cc3)[C@]3(C(=O)Nc4ccc(C#CC5=CCCCC5)cc43)[C@@H](C(=O)N3CCCCCCC3)[C@H]12` as the molecule, how does the z-score read?
Answer: -0.815
